Values joined by “and” are separate entries in the source; they are usually repeats but may differ in a detail not shown here. Equal values may be shown once. Active and inactive are the calls of the source. Unless noted, no rule for the calls is given here.

The nature of experiment [1]: compounds binding Alexa647 anti-His antibody – biochemical, small-molecule microarray, 635 nm fluorescence, artefact control for SMM control protein annotation, primary screen (AID 1128).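 Also: score merges feature fluorescence with signal-to-noise for each printed compound spot.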 The conditions noted are these: higher = more signal.
Experiment [2] has as its system Human papillomavirus type 1a E7 protein (residues 1-88). Description: HPV1a E7 small-molecule binders, primary screen, biochemical, small-molecule microarray, residues 1-88, 635 nm (AID 1129). The conditions noted are these: small-molecule microarray binding, fluorescence 635 nm; higher = more signal.
For experiment [3], the target named is Focal adhesion kinase 1 (Homo sapiens) (UniProt Q05397). Description: PTK2 protein binding on printed compound slides – biochemical, small-molecule microarray, 635/667 nm fluorescence, BSA, DTT, primary screen (AID 1130).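 Also: composite of spot emission at 667 nm and signal to noise over triplicate slides.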 The conditions noted are these: 635 nm fluorescence, higher = more signal.
In experiment [4] the test system is Fibrinogen (Alexa647-labelled). Briefly: Alexa647-fibrinogen binding to printed small molecules – biochemical, small-molecule microarray, 635/667 nm fluorescence, artefact control for SMM control-protein annotation, profiling panel (AID 1131).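 Also: z-score merges 667 nm fluorescence with per-spot signal-to-noise over triplicate slides.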 The conditions noted are these: fibrinogen-A647 binding fluorescence, higher = more signal.
Experiment [5] deals with Follistatin (Homo sapiens) (UniProt P19883). Briefly: FST protein binding to printed compounds – biochemical, small-molecule microarray, 635/667 nm fluorescence, primary screen (AID 1132). The following applies: 635 nm fluorescence, higher = more signal.
Experiment [6] deals with Fibroblast growth factor 2 (Homo sapiens) (UniProt P09038). Description: basic fibroblast growth factor binding to printed compounds – biochemical, small-molecule microarray, 635/667 nm fluorescence, primary screen (AID 1133). The conditions noted are these: FGF2, fluorescence 635/667, higher = more signal.
The nature of experiment [7]: JC-1 mitochondrial potential readout, lung cancer cells – cell-based, A549, JC-1 fluorescence, basal, 24 h, 100 nL, profiling panel (AID 1138).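 Also: A549 lung adenocarcinoma cells under basal conditions with no added stimulus; test concentration not given here.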 The following applies: higher = more signal.
A further experiment relates to Lefty1. Briefly: Lefty1 protein binding to printed compounds – biochemical, small-molecule microarray, 635/667 nm fluorescence, primary screen (AID 1139). The conditions noted are these: fluorescence 635/667, higher = more signal.
In experiment [8] the test system is wheat germ agglutinin (Triticum aestivum), Alexa647-labelled. Briefly: Alexa647-WGA lectin binding to printed small molecules – biochemical, small-molecule microarray, 635/667 nm fluorescence, artefact control for SMM control-protein annotation, profiling panel (AID 1140).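 Also: score merges 667 nm feature emission with signal to noise over triplicate slides.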 The following applies: WGA-A647 binding, 635 nm fluorescence, higher = more signal.
In experiment [9] the target is Luciferin 4-monooxygenase (Photinus pyralis) (UniProt P08659). Briefly: inhibition of purified Photinus pyralis luciferase – biochemical, luminescence, purified enzyme, 2006 set, primary screen (AID 1141).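 Also: cell-free assay with purified firefly luciferase at 100 ng per well in PBS; test concentration not given here.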 The conditions noted are these: purified firefly luciferase, SteadyGlo luminescence, 30 min; higher = more signal, called active from +8 up or from −8 down.
The test system of experiment [10] is Wnt5a (protein binding on small-molecule microarray). Description: small molecules binding Wnt5a protein – biophysical, small-molecule microarray, 635/667 nm fluorescence, primary screen (AID 1142).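 Also: fluorescence read at 667 nm with signal to noise per printed feature.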 The following applies: 635 nm fluorescence, higher = more signal.
Experiment [11] can be described thus: ATP-based viability of Huh7 replicon cells – cell-based, CellTiter-Glo luminescence, basal, 48 h, cytotoxicity control for HCV replication inhibitor project, primary screen (AID 1143).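 Also: Huh7 hepatoma cells carrying a hepatitis C replication reporter with no stimulus; test concentration not given here.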 The conditions noted are these: higher = more signal, called active from +8 up or from −8 down. On the technique in general: In antiviral work, replicon cells carry a viral genome segment that copies itself.

Experiment [12] can be described thus: Pseudomonas biofilm growth suppression – PAO1 strain, BacTiter-Glo luminescence, LB-PBS, primary screen (AID 1144). The following applies: P. aeruginosa PAO1 biofilm, 12 h, higher = more signal.
Experiment [13] can be described thus: basal CRE-LacZ reporter activity in PC12 – cell-based, unstimulated, primary screen (AID 1145). The following applies: no forskolin, luminescence, 4.5 h, higher = more signal, called active from +8 up or from −8 down.
A short description of experiment [14]: forskolin-driven CRE-LacZ activity in PC12 – cell-based, CRE-LacZ reporter, forskolin-stimulated, primary screen (AID 1146).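 Also: PC12 cells with 6xCRE LacZ reporter stimulated by forskolin 10 µM; beta-galactosidase reporter signal reflecting CREB driven transcription.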 The conditions noted are these: luminescence, 4.5 h, higher = more signal, called active from +8 up or from −8 down.
In experiment [15] the target is Streptavidin (Streptomyces avidinii) (UniProt P22629). Briefly: compounds binding control protein streptavidin – biophysical, small-molecule microarray, 635/667 nm fluorescence, artefact control for SMM compound annotation, primary screen (AID 1147).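 Also: signal reflects streptavidin binding to arrayed compounds as a control protein.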 The conditions noted are these: higher = more signal.
Experiment [16] in a line: probe aInhba binding on compound microarray – biochemical, small-molecule microarray, 635/667 nm fluorescence, primary screen (AID 1148).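 Also: score merges 667nm spot fluorescence with signal-to-noise for antibody binding to printed compounds.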 The conditions noted are these: higher = more signal.
For experiment [17], the target named is Torsin-1A (Homo sapiens) (UniProt O14656). Description: TOR1A wild-type binding on microarray – cell lysate, small-molecule microarray, lysate, 635/667 nm, primary screen (AID 1149). The conditions noted are these: COS7 hTOR1A-WT lysate, 635 nm fluorescence, higher = more signal.
Experiment [18] has the same target. Briefly: torsin A mutant lysate binding on microarrays – cell lysate, small-molecule microarray, COS7 lysate, 635/667 nm fluorescence, primary screen (AID 1150).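 Also: score pools 667 nm emission and signal to noise measuring lysate protein binding.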 The conditions noted are these: COS7 hTOR1A mutant lysate, 635 nm fluorescence, higher = more signal.
Experiment [19] deals with Sonic hedgehog protein (Shh). Briefly: Sonic hedgehog microarray binding compounds – biochemical, small-molecule microarray, 635/667 nm fluorescence, primary screen (AID 1151).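 Also: Shh protein binding to compounds spotted on small-molecule microarray slides; score combines spot fluorescence intensity with signal-to-noise across triplicate slides.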 The conditions noted are these: 635 nm fluorescence, higher = more signal.

Follistatin (Homo sapiens), sequence (P19883 whole entry, looked up): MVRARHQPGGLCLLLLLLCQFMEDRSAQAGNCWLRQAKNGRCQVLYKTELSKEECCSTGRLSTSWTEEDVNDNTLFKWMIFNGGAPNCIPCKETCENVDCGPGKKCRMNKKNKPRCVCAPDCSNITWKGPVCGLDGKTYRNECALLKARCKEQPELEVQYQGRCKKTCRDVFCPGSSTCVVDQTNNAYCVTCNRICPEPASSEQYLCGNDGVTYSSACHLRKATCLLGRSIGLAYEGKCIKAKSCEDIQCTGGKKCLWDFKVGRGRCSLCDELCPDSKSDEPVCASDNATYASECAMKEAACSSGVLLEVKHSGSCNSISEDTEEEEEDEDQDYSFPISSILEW
Streptavidin (Streptomyces avidinii), sequence (P22629 whole entry, looked up): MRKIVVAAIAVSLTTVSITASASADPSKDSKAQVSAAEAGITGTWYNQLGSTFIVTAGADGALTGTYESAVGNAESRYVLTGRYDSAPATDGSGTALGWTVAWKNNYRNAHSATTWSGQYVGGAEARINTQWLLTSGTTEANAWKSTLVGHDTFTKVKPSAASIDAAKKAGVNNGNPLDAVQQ
Luciferin 4-monooxygenase (Photinus pyralis), sequence (P08659 whole entry, looked up): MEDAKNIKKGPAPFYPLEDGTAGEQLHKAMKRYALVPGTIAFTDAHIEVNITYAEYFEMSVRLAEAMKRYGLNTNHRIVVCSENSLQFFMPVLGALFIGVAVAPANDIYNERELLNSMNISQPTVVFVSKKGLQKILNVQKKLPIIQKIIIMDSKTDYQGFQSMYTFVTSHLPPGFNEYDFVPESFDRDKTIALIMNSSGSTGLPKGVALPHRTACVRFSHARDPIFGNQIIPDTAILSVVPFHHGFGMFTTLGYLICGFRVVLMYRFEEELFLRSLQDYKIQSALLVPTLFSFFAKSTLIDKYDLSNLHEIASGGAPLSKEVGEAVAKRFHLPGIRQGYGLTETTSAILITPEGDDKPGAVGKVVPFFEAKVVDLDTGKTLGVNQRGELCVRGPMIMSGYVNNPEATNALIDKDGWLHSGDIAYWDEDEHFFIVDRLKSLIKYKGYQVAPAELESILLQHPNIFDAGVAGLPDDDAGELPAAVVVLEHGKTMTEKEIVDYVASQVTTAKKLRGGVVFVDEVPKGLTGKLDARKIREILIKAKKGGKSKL
Focal adhesion kinase 1 (Homo sapiens), sequence (Q05397 whole entry, looked up): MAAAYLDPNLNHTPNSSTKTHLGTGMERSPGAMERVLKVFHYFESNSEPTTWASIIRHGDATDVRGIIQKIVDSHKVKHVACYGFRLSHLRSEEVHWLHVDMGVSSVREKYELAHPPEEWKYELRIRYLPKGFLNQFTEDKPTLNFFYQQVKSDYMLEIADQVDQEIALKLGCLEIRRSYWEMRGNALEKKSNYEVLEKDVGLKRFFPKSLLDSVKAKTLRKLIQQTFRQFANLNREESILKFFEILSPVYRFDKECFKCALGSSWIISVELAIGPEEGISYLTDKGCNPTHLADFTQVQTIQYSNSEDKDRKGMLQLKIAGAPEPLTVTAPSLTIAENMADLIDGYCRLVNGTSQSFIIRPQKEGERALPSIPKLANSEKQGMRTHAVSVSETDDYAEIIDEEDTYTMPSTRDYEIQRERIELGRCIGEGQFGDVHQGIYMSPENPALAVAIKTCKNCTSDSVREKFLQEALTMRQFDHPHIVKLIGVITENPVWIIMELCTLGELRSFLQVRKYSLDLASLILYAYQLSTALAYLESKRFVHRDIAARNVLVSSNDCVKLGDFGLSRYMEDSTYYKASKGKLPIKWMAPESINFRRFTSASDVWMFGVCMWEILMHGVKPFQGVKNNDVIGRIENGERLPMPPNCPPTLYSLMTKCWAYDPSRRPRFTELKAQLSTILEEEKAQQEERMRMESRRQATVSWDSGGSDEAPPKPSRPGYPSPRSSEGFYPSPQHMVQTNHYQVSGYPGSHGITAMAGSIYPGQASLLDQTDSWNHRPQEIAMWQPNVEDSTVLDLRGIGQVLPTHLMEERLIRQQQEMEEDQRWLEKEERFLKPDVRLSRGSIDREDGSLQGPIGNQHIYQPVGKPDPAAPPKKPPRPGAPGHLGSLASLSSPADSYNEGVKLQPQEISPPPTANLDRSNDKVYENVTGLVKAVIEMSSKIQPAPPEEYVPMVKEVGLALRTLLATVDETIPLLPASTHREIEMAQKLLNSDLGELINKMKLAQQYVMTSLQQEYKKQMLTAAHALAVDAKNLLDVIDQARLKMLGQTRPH
Fibroblast growth factor 2 (Homo sapiens), sequence (P09038 whole entry, looked up): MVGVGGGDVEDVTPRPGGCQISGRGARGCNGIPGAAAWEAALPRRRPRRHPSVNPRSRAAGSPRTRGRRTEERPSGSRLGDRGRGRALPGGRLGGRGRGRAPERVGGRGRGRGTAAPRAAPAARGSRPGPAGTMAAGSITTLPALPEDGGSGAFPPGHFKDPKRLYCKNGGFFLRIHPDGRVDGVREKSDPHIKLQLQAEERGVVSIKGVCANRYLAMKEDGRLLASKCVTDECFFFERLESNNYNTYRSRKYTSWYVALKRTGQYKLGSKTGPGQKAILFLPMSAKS
Torsin-1A (Homo sapiens), sequence (O14656 whole entry, looked up): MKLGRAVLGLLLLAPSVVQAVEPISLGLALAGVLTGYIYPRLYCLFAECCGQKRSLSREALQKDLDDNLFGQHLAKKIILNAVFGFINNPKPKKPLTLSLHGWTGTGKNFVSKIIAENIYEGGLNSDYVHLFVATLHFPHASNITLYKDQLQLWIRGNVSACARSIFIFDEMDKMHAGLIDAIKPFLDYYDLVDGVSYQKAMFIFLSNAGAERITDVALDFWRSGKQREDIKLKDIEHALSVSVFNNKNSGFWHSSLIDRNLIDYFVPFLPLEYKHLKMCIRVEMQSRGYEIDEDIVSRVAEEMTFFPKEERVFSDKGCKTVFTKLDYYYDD

On to `C=CCN(C(=O)C(c1cccs1)N(C(=O)/C=C\C(=O)O)c1ccc(CCO)cc1)c1ccc(OC)cc1` (stereo not given), for which the composite z-score in experiment [1] is 0.502 and -2.51; in experiment [2] it was -0.979 and -1.34; in experiment [3] it was 0.32 and -0.445; in experiment [4] it was -1.36 and -2.21; in experiment [5], -1.14 and -3.18; in [6], -2.42 and -2. Besides, the composite z-score is -0.91 and -2.42 in the experiment on Lefty1; -0.4 and -0.894 in [8]; -1.21 and -1.14 in experiment [10]; -1.31 and -0.93 in [15]; -0.257 and -0.203 in experiment [16]; -3.35 and -2.12 in the experiment with Torsin-1A (Homo sapiens) [17]. Besides, the composite z-score in the experiment with Torsin-1A (Homo sapiens) [18] is 0.425 and -1.7; in [19], -1.17 and -0.672. Further, the z-score was 0.413 and 1.3 in [7]; -1.62 (inactive) and -1.01 (inactive) in experiment [9]; 0.369 (inactive) and 0.0408 (inactive) in experiment [11]; -2.25 (inactive) and -0.545 (inactive) in experiment [12]; -0.358 (inactive) and 0.463 (inactive) in experiment [13]; -0.308 (inactive) and 0.311 (inactive) in experiment [14].

With `C=C[C@@H](OC)[C@H](O)c1ccc(OCCO)cc1`, the composite z-score is 3.17 and -0.401 in [1]; -0.875 and -0.95 in experiment [2]; 0.005 and -0.754 in experiment [3]; -1.95 and -1.4 in [4]; -0.286 and -0.426 in experiment [5]; -0.333 and -0.692 in experiment [6]. In addition, the composite z-score with Lefty1 was -0.545 and -0.201; in experiment [8], 1.26 and -0.543; in experiment [10], -0.825 and -0.361; in experiment [15] it was -0.912 and -1.1; in [16], -0.271 and -0.128; in the experiment with Torsin-1A (Homo sapiens) [17] it was -1.95 and -1.96. Moreover, the composite z-score is -2.39 and -0.212 with Torsin-1A (Homo sapiens) [18]; 0.18 and -0.247 in experiment [19]. The z-score in experiment [7] was 0.27 and -0.142; in [9] it was -3.43 (inactive) and -3.1 (inactive); in experiment [11], 0.423 (inactive) and -2.25 (inactive); in experiment [12], -0.765 (inactive) and -0.622 (inactive); in experiment [13], -0.883 (inactive) and -0.184 (inactive); in experiment [14], -0.812 (inactive) and -1.15 (inactive).

Take `CC(CO)N1C(=O)[C@@H]2C3C(=O)OCCC=C[C@H]3OC23C=CCN(Cc2ccccc2)C(=O)[C@@H]13` (stereo not given in full): the composite z-score in experiment [1] is -0.814 and -1.05; in experiment [2] it was -0.716 and -0.415; in experiment [3], 0.275 and -0.855; in [4], -1.73 and -0.886; in [5] it was -0.972 and -1.08; in experiment [6] it was -0.995 and -0.746. Moreover, the composite z-score is -1.17 and -0.88 in the experiment with Lefty1; -1.16 and -0.612 in experiment [8]; -0.238 and -0.381 in experiment [10]; -0.422 and -0.768 in experiment [15]; -0.128 and -0.0762 in [16]; -0.773 and 0.447 in the experiment with Torsin-1A (Homo sapiens) [17]. Further, the composite z-score with Torsin-1A (Homo sapiens) [18] is 1.55 and 1.17; in experiment [19] it was -0.525 and 0.901. Besides, the z-score in experiment [7] was 0.739 and 0.735; in [9], -0.965 (inactive) and -0.875 (inactive); in experiment [11], -0.783 (inactive) and 0.124 (inactive); in experiment [12], 2.42 (inactive) and 0.328 (inactive); in [13] it was 0.321 (inactive) and 0.195 (inactive); in experiment [14] it was -0.937 (inactive) and -0.56 (inactive).

With `CCN1C(=O)[C@H]2[C@H]3[C@H](O)[C@H](O)CC(=NOC[C@@H](O)COCc4ccco4)[C@@H]3CC[C@H]2C1=O`, the composite z-score in experiment [1] was -0.48 and 2.77; in [2], -1.11 and -1.61; in [3] it was -0.406 and -0.591; in experiment [4] it was -0.852 and -0.943; in experiment [5], 1.34 and -0.205; in experiment [6], 1.66 and -0.129. Moreover, the composite z-score in the experiment with Lefty1 is 1.44 and 0.31; in experiment [8], -0.559 and -0.746; in [10], 0.0867 and 0.192; in [15] it was -0.503 and -0.321; in experiment [16], -0.324 and -0.15; with Torsin-1A (Homo sapiens) [17], 3.48 and 0.374. The composite z-score with Torsin-1A (Homo sapiens) [18] was 3.12 and 0.272; in experiment [19], 2.1 and 1.78. Further, the z-score is -0.254 and -1.57 in [7]; -0.0037 (inactive) and 0.33 (inactive) in [9]; 0.343 (inactive) and 0.422 (inactive) in [11]; -1.34 (inactive) and -0.00909 (inactive) in experiment [12]; -0.746 (inactive) and 1.6 (inactive) in experiment [13]; 0.463 (inactive) and 0.503 (inactive) in experiment [14].
